Screens deposited in PubChem BioAssay by National Center for Advancing Translational Sciences (NCATS).
HP1b chromo inh – HTS for Inhibitors of HP1-beta Chromodomain Interactions with Methylated Histone Tails; Chromobox protein homolog 1 (Homo sapiens), P83916; 390,000 compounds, 0.56% hits; Potency, µM (top dose mostly 114 µM), for the others: at the highest dose activity change, negative = inhibition, actives largely listed as inhibitors; AlphaScreen HP1-beta / biotin-H3K9me3 peptide binding; also: nearly all actives have a fitted effect of over 70% in size
Target sequence (P83916 whole entry, looked up): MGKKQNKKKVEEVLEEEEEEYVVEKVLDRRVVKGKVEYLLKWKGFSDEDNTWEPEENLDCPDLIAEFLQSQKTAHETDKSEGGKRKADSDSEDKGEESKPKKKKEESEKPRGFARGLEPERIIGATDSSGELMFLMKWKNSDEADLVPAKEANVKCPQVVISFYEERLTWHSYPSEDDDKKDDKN
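AlphaScreen: HP1-beta (50 nM) preformed 30 min with biotin-H3(1-18)K9me3 peptide (50 nM) in PBS pH 7.4, 0.01% Tween-20. Compound added for 30 min at RT, then streptavidin donor/nickel chelate acceptor beads (10 ug/mL) for 30 min.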
JMJD2A Tudor inh – qHTS Assay for Inhibitors of JMJD2A-Tudor Domain | Lysine-specific demethylase 4A (Homo sapiens), O75164 | AlphaScreen JMJD2A-Tudor / H3K4me3 peptide binding | Potency, µM (highest dose often 114 µM), for the others: at the top dose activity change, negative = inhibition, actives largely listed as inhibitors | 390,000 compounds, 4.4% hits; also: % is scaled to controls: 0 for no effect and ±100 for the full control effect; nearly all actives have a fitted effect of over 50% in size
L3MBTL1 inh – qHTS Assay for the Inhibitors of L3MBTL1 | Potency, µM (top dose mostly 57.1 µM), without a hit: at the highest dose activity, negative = inhibition, usual class: inhibitors | Lethal(3)malignant brain tumor-like protein 1 (Homo sapiens), Q9Y468 | 230,000 compounds, 0.66% hits | AlphaScreen L3MBTL1–H3K9me1 peptide binding; also: % is scaled to controls: 0 for no effect and ±100 for the full control effect; nearly all actives have a fitted effect of over 60% in size
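AlphaScreen assay: L3MBTL1 (50 nM final) was preincubated 30 min at room temperature with biotinylated H3(1-15)K9me1 peptide (75 nM final), then 30 min with library compounds; streptavidin donor and nickel chelate acceptor beads (10 ug/mL final) added, 30 min dark.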
VDR inhibitor – Inhibitors of the vitamin D receptor (VDR): qHTS | Vitamin D3 receptor (Homo sapiens), P11473 | 400,000 compounds, 0.93% hits | Potency, µM, for inactives: max response, negative = inhibition, actives largely listed as inhibitors | VDR-SRC2-3 peptide fluorescence polarization, 2 h; also: % is scaled to controls: 0 for no effect and ±100 for the full control effect
Target sequence (P11473 whole entry, looked up): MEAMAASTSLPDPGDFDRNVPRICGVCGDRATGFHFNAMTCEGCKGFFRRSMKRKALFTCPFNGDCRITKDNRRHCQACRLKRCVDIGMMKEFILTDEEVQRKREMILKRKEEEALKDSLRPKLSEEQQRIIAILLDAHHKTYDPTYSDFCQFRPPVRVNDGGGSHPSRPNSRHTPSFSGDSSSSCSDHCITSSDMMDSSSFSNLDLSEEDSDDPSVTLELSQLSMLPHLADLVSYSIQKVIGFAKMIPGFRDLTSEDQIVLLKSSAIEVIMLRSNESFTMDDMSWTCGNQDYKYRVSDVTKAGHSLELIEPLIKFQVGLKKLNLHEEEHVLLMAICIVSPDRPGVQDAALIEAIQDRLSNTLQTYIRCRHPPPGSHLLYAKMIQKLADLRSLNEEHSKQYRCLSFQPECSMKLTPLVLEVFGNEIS
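Fluorescence polarization assay of small-molecule disruption of VDR binding to coregulator peptide SRC2-3. Compounds and controls pin-transferred, then read after 2 h incubation at ambient room temperature.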
PLK1 PBD block – qHTS for Inhibitors of PLK1-PDB (polo-like kinase 1 - polo-box domain): Primary Screen; Potency, µM, for inactives: max response, negative = inhibition, hits mostly inhibitors; Serine/threonine-protein kinase PLK1 (Homo sapiens), P53350; Plk1 PBD binding of FITC phosphopeptide, fluorescence polarization; 360,000 compounds, 2.8% hits; also: series mostly up to about 57 µM; % is scaled to controls: 0 for no effect and ±100 for the full control effect; nearly all actives have a fitted effect of over 65% in size
BAZ2B inh – qHTS Assay for Inhibitors of BAZ2B | Bromodomain adjacent to zinc finger domain protein 2B (Homo sapiens), Q9UIF8 | AlphaScreen BAZ2B-H3K14Ac peptide displacement | Potency, µM (doses to about 114 µM), without a hit: at the highest dose activity change, negative = inhibition, actives largely listed as inhibitors | 360,000 compounds, 4.4% hits | AID 504333, 2011; also: % is scaled to controls: 0 for no effect and ±100 for the full control effect; nearly all actives have a fitted effect of over 60% in size
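BAZ2B (50 nM) with biotin-H3(5-23)K14Ac peptide (50 nM) in PBS pH 7.4, 0.01% Tween-20, preformed 30 min, then compound 30 min at room temperature; top concentration 110uM. AlphaScreen streptavidin donor/nickel chelate acceptor beads (10 ug/mL final), 20 min dark, signal read.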
* = called active by the depositor; [ ] = another dose, or the depositor's remark. Hits are enriched below; roughly 6.9% of the tested compounds scored in any of these assays. Calls follow the shape of the dose curve; as a rule, active = well fitted curve in the direction sought with a large enough effect; inconclusive = small, poorly fitted or top-dose-only effect, or another doubt; inactive = no such curve, though single readings can be large; an effect the other way counts as inactive or inconclusive. Potency is read from the fitted curve at half-maximal effect.

What do the screens show for `COc1cc(-c2ccc3ncnc(NCC4CCCO4)c3c2)cc(OC)c1OC` (stereo not drawn)?
JMJD2A Tudor inh: -23.4%

Results for Cc1cc(/C([O-])=C(/C(=S)Nc2ccc(F)cc2)[n+]2ccccc2)c(C)n1-c1ccc(F)cc1 ?
JMJD2A Tudor inh: 50.1µM*; L3MBTL1 inh: -8.1%; VDR inhibitor: -15.0%; PLK1 PBD block: -15.9%; BAZ2B inh: 44.7µM*

Results for Cc1c(Cl)cccc1NC(=O)Nc1ccc2snnc2c1 ?
HP1b chromo inh: 41.6%; JMJD2A Tudor inh: 11.1%; VDR inhibitor: 26.4%; BAZ2B inh: -5.3%

What do the screens show for `CCOC(=O)C1CCCN(Cc2ccc(OC)c(OCc3ccccc3)c2)C1` (stereo not drawn)?
HP1b chromo inh: inconclusive; JMJD2A Tudor inh: 28.2µM*; L3MBTL1 inh: -2.2%; VDR inhibitor: -15.0%; PLK1 PBD block: 2.3%; BAZ2B inh: -38.6%

What do the screens show for `CC(=O)OC1CC(OC(C)=O)[C@]2(C)C(CC(=O)[C@]3(C)C2CC[C@@]2(C)C(c4ccoc4)OC(=O)C4O[C@@]423)C1(C)C` (stereo partly drawn)?
VDR inhibitor: 28.2µM*

How did COc1ccc(CN2CCN(C(=O)c3ccccc3C(=O)c3ccccc3)CC2)cc1F do in these assays?
PLK1 PBD block: 10.3%

What do the screens show for `CN1CC(O)C2=CC(=O)C(=O)C=C21` (stereo not drawn)?
VDR inhibitor: 11.2µM*

How did CC(C)Oc1cccc(C(=O)NC(=S)Nc2cccc(NC(=O)c3ccccc3Cl)c2)c1 do in these assays?
HP1b chromo inh: 21.0%; JMJD2A Tudor inh: -32.5%; L3MBTL1 inh: -10.6%; VDR inhibitor: -8.3%; PLK1 PBD block: -7.6%; BAZ2B inh: -11.2%

How did COc1ccc(Cc2nnc(SCC(=O)N(C)c3ccccc3)o2)cc1 do in these assays?
HP1b chromo inh: 25.6%; JMJD2A Tudor inh: -13.1%; VDR inhibitor: -13.3%; PLK1 PBD block: 2.1%; BAZ2B inh: -6.1%

What do the screens show for `O=C(O)CNS(=O)(=O)c1ccc(C2CCCCC2)cc1`?
HP1b chromo inh: 50.0%; JMJD2A Tudor inh: 1.0%; L3MBTL1 inh: -3.0%; VDR inhibitor: 3.8%; PLK1 PBD block: 4.9%; BAZ2B inh: -18.6%

How did OCCNCCOCCOc1ccccc1-c1ccccc1 do in these assays?
HP1b chromo inh: inconclusive; JMJD2A Tudor inh: 3.16µM*; L3MBTL1 inh: -2.8%; VDR inhibitor: -3.7%; PLK1 PBD block: 6.2%; BAZ2B inh: inconclusive

What do the screens show for `Cc1[nH]n(-c2ccccc2)c(=O)c1N=Nc1ccccc1`?
HP1b chromo inh: inconclusive; JMJD2A Tudor inh: 11.2µM*; L3MBTL1 inh: -25.5%; VDR inhibitor: 26.6%; PLK1 PBD block: 1.1%; BAZ2B inh: 2.51µM*

How did CCOc1ccc(CNCc2ccccc2Cl)cc1 do in these assays?
HP1b chromo inh: 26.7%; JMJD2A Tudor inh: 5.8%; L3MBTL1 inh: 7.9%; VDR inhibitor: 12.8%; PLK1 PBD block: 3.9%; BAZ2B inh: -16.2%

Results for CC(C)C[C@@H](CNCC(=O)[C@H](CC(=O)O)NC(=O)c1[nH]cnc1C(=O)N[C@H](CN)CC(C)C)NC(=O)c1nc[nH]c1C(=O)N[C@@H](C)C(=O)O ?
HP1b chromo inh: 65.2%; JMJD2A Tudor inh: inconclusive; VDR inhibitor: 1.6%; PLK1 PBD block: -2.7%

What do the screens show for `Cc1cc(/C=N/Nc2nc(N3CCOCC3)nc(N3CCOCC3)n2)c(C)n1-c1ccccc1`?
HP1b chromo inh: inconclusive; JMJD2A Tudor inh: inconclusive; VDR inhibitor: 22.6%; PLK1 PBD block: -5.9%

What do the screens show for `O=C(O)CCCCCNS(=O)(=O)c1ccc2c3c(cccc13)C(=O)N2`?
HP1b chromo inh: 38.2%; JMJD2A Tudor inh: -2.1%; L3MBTL1 inh: -13.9%; VDR inhibitor: -20.8%; PLK1 PBD block: -10.3%; BAZ2B inh: -35.9%

How did Cc1ccc(C)c(S(=O)(=O)Nc2ccc(O)c3ccccc23)c1 do in these assays?
HP1b chromo inh: 15.8µM*; JMJD2A Tudor inh: 50.1µM*; L3MBTL1 inh: -45.0%; VDR inhibitor: inconclusive; PLK1 PBD block: 23.8µM*; BAZ2B inh: 50.1µM*

Results for Oc1ccccc1N1CCN(CC(O)COCc2ccccc2Cl)CC1 (stereo not drawn) ?
HP1b chromo inh: inconclusive; JMJD2A Tudor inh: 20µM*; L3MBTL1 inh: -29.9%; VDR inhibitor: -8.3%; PLK1 PBD block: -17.6%; BAZ2B inh: 50.1µM*

Results for Nc1ccc(-c2nc3ccc(N)cc3[nH]2)cc1 ?
HP1b chromo inh: inconclusive; JMJD2A Tudor inh: 56.2µM*; L3MBTL1 inh: -12.1%; VDR inhibitor: 34.3%; PLK1 PBD block: 1.5%; BAZ2B inh: inconclusive

What do the screens show for `COc1ccc(/C=C2\CCc3ccccc3C2=O)cc1OC`?
HP1b chromo inh: 3.0%; JMJD2A Tudor inh: -25.7%; L3MBTL1 inh: -0.6%; VDR inhibitor: inconclusive; PLK1 PBD block: 1.0%; BAZ2B inh: -32.0%

What do the screens show for `O=C(Cc1ccccc1)Nc1sc2c(c1C(=O)Nc1ccc(Cl)cc1)CCOC2`?
JMJD2A Tudor inh: -24.0%

What do the screens show for `COC(=O)Cc1[nH]n(-c2nc3ccccc3s2)c(=O)c1C(C)=Nc1ccc(Cl)cc1`?
HP1b chromo inh: 7.4%; JMJD2A Tudor inh: 22.4µM*; L3MBTL1 inh: -12.1%; VDR inhibitor: 3.6%; PLK1 PBD block: -1.9%; BAZ2B inh: 25.1µM*

How did CCC(=O)NC(c1cc(Cl)c2ccccc2c1O)C(C)C (stereo not drawn) do in these assays?
HP1b chromo inh: 66.8%; JMJD2A Tudor inh: 2.1%; L3MBTL1 inh: 8.0%; VDR inhibitor: -16.7%; BAZ2B inh: -9.4%

How did Cc1ccc(C)c(S(=O)(=O)Nc2ccc(C(N)=O)cc2)c1 do in these assays?
HP1b chromo inh: 22.0%; JMJD2A Tudor inh: -3.5%; L3MBTL1 inh: 10.6%; VDR inhibitor: 12.8%; PLK1 PBD block: -11.7%; BAZ2B inh: -27.8%

Results for CC(=O)C(=Cc1ccc(C(=O)O)cc1)C(C)=O ?
HP1b chromo inh: 51.3%; JMJD2A Tudor inh: -2.8%; L3MBTL1 inh: inconclusive; VDR inhibitor: inconclusive; PLK1 PBD block: -8.9%; BAZ2B inh: inconclusive

How did CCOc1ccc(/C=C/C(=O)Nc2ccc(N3CCOCC3)cc2)cc1 do in these assays?
HP1b chromo inh: -9.1%; JMJD2A Tudor inh: 25.1µM*; L3MBTL1 inh: -1.6%; VDR inhibitor: inconclusive; PLK1 PBD block: 3.36µM*; BAZ2B inh: -3.1%
